Source: the supplement of paper PMC5641865, “A screen for kinase inhibitors identifies antimicrobial imidazopyridine aminofurazans as specific inhibitors of the Listeria monocytogenes PASTA kinase PrkA” (The Journal of Biological Chemistry, 2017)
Values joined by “and” are separate entries in the source; they are usually repeats but may differ in a detail not shown here. Equal values may be shown once. ± gives the standard deviation of the averaged measurements.

tested on: Listeria monocytogenes 10403S; experiment: growth inhibition relative to ceftriaxone-alone control; higher = stronger potentiation of ceftriaxone growth inhibition; conditions: 10 µM; ceftriaxone 1 ug/ml; 12 h
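Note: End-point A600 read in BHI broth at 37 °C with 2% DMSO, inhibition computed as (1 − OD with compound plus ceftriaxone ÷ OD with ceftriaxone only) × 100.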

Structure (SMILES) | growth inhibition
O=C(NOC[C@H](O)CO)c1ccc(F)c(F)c1Nc1ccc(I)cc1F | 78.4 ± 6.9%
N#Cc1ccc2c(-c3ccnc(NC4CC4)n3)c(-c3ccc(F)cc3)nn2c1 | 7 ± 2.3%
CNC(=O)c1ccccc1Nc1nc(Nc2ccc(N3CCOCC3)cc2OC)ncc1Cl | -3.4 ± 13%
Fc1ccc(Nc2nccc(-c3c(-c4ccc(C(F)(F)F)cc4)nn4ncccc34)n2)cc1F | -3.35 ± 4.4%
CCS(=O)(=O)c1ccc(OC)c(Nc2ncc(-c3cccc(OC)c3)o2)c1 | -9.19 ± 17%
C=CC(=O)Nc1cccc(Sc2nc(Nc3ccc(N4CCN(C)CC4)cc3)ncc2Cl)c1 | 94.1 ± 1.1%
O=C(Nc1n[nH]c2nc(-c3ccco3)c(Br)cc12)C1CC1 | -3.36 ± 3.1%
Cc1ccc2c(-c3ccnc(Nc4ccccc4)n3)c(-c3ccc(F)cc3)nn2n1 | -6.27 ± 1.4%
c1ccc(-c2n[nH]cc2-c2ccnc(-c3ccc(OCCN4CCOCC4)cc3)c2)nc1 | -1.77 ± 9.5%
CCn1c(-c2nonc2N)nc2c(C#CC(C)(C)O)nc(OC[C@H](N)c3ccccc3)cc21 | 66.2 ± 2.7%
COc1ccc(CNC(=O)c2ccc(-c3cc(-c4nnc(C)o4)ccc3C)cc2)cc1 | 9.02 ± 3.7%
CC(C)c1cnn2c(NCc3ccccc3)cc(NCCCCCCN)nc12 | 102 ± 5.9%
O=C1Nc2ccc(-c3cccnc3)cc2C1=Cc1cc(Br)c(O)c(Br)c1 | 22.1 ± 2.9%
Fc1cc(-c2cccc3ncc(-c4cnn(C5CCNCC5)c4)nc23)cc(F)c1CN1CCOCC1 | 82.1 ± 22%
COC(=O)Nc1nc2cc(Oc3ccc(NC(=O)Nc4cccc(Br)c4)cc3)ccc2[nH]1 | -0.0344 ± 20%
Cc1ccc(C(=O)NC2CC2)cc1-c1ccc2[nH]ncc2c1 | 8.37 ± 0.62%
CCCNc1cccc(-n2ncc3c(N/N=C/c4ccncc4)ncnc32)c1 | -6.32 ± 14%
Cn1cc(C2=C(c3ccc(Cl)cc3Cl)C(=O)NC2=O)c2ccccc21 | 19.5 ± 33%
CCN1CCN(Cc2ccc(-c3cc4c(N[C@H](C)c5ccccc5)ncnc4[nH]3)cc2)CC1 | 22.1 ± 4.2%

Structure (SMILES) | growth inhibition
CNC(=O)c1cccc(C#Cc2cncnc2Nc2ccc(OCc3cccc(F)c3)c(Cl)c2)c1 | -0.177 ± 4.2%
COc1cc2c(Nc3ccc(NC(=O)c4ccccc4)cc3)ncnc2cc1OCCCN1CCOCC1 | 24.9 ± 20%
NC(=O)c1ccc(-c2nc(-c3ccccn3)c(-c3ccc4c(c3)OCO4)[nH]2)cc1 | -0.443% and 16.4%
CN(C)c1ccc(-c2nc3ncc(Cl)c(N4CCN(CC(=O)Nc5nccs5)CC4)c3[nH]2)cc1 | 15.3 ± 0.56%
CC(C)=Cc1cccc2c1/C(=N/Nc1ccc(S(N)(=O)=O)cc1)C(=O)N2 | -2.72 ± 0.38%
COc1cc(Nc2ncc(-c3ccccc3)o2)cc(OC)c1 | 17 ± 3.9%
Nc1ncnc2occ(-c3ccc(NC(=O)Nc4cc(C(F)(F)F)ccc4F)cc3)c12 | -0.902 ± 0.59%
CCn1c(-c2nonc2N)nc2cnc(Oc3cccc(NC(=O)c4ccc(N(C)C)cc4)c3)cc21 | -5.93 ± 1.5%
COc1cc(N2CCN(C(C)C)CC2)ccc1Nc1nc(Nc2cccc(F)c2C(=O)O)c2cc[nH]c2n1 | -0.452 ± 1.2%
O=C(Nc1n[nH]c2cc(-c3ccc(F)cc3)ccc12)C1CC1 | -9.6 ± 16%
CNC(=O)c1cc(Oc2ccc(NC(=O)Nc3cc(C(C)(C)C)nn3-c3ccc4ncccc4c3)c(F)c2)ccn1 [DCC-2036 (Rebastinib)] | 21 ± 0.51%
Nc1ncnc2c1c(-c1cnc3[nH]ccc3c1)nn2C1CCCC1 | 42.9 ± 23%
CC(C)(CO)CNC(=O)c1ccc2c(c1)/C(=N/Nc1ccc(S(N)(=O)=O)cc1)C(=O)N2 | -13.4 ± 16%
CC(C)(C)c1nc(-c2cccc(NS(=O)(=O)c3c(F)cccc3F)c2F)c(-c2ccnc(N)n2)s1 | 56.2 ± 26%
Fc1cccc(COc2ccc(Nc3ncnc4sc(-c5ccco5)cc34)cc2Cl)c1 | 6.89 ± 3.7%
CCCN1CCC=C(c2ccc(Nc3nc(Nc4ccccc4C(N)=O)c4cc[nH]c4n3)c(C)c2)C1 | -7.58 ± 1.9%
COc1cc(N2CCN(C(C)C)CC2)ccc1Nc1nc(Nc2ccc(F)cc2C(=O)NC[C@@H](O)CO)c2cc[nH]c2n1 | 5.09 ± 0.17%
FC(F)(F)c1cccc(Nc2nccc(-c3cnn4nc(-c5ccccc5)ccc34)n2)c1 | -7.85 ± 2.6%
COc1cc2ncn(-c3cc(OCc4ccccc4C(F)(F)F)c(C(N)=O)s3)c2cc1OC | -2.24 ± 0.56%
